Assay outcomes from PubChem.
The list is not random: actives were taken first. Their share in the collection is about 5.7%.
AHR act: AHR activators, primary screen, cell-based, luminescence, luciferase reporter, human. AHR-responsive luciferase reporter cells. hit rate 2.5% among 320,000. activation, % at 5 µM. Aryl hydrocarbon receptor (Homo sapiens), P35869. AID 2796, 2010; in the data active = activation above about 47%;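 note: 0% = vehicle wells and 100% = reference agonist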
Target sequence (P35869 whole entry, looked up): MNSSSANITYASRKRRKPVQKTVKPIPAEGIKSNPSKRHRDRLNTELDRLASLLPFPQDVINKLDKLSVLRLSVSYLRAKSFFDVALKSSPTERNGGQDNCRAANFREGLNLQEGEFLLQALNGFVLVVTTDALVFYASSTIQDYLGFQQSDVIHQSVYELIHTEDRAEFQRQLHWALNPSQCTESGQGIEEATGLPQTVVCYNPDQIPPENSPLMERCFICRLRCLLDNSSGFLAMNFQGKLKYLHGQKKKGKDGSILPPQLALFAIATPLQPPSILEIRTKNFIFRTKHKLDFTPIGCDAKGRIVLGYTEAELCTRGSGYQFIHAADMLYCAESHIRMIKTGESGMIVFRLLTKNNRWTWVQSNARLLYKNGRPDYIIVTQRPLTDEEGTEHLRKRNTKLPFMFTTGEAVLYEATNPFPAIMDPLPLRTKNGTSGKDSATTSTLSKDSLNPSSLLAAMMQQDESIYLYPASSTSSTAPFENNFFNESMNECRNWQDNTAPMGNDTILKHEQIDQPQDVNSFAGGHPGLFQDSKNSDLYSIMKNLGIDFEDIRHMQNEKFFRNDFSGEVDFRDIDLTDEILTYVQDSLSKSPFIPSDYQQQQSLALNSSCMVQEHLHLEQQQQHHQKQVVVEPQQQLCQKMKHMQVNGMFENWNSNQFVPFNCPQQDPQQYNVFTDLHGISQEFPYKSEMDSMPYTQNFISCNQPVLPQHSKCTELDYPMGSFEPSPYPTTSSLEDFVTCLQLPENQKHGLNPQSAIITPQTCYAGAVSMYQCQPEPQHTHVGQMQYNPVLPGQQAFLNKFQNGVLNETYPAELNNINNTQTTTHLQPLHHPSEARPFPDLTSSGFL
DAX1 inh-1: DAX1 (NR0B1) inhibitors, primary screen, cell-based, HEK293, Gal4-DAX1, luciferase luminescence | HEK293 Gal4-DAX1 luciferase reporter | inhibition, % at 6.75 µM | hit rate 0.99% among 340,000 | AID 504766, 2011;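 active = inhibition above the mean over all tested compounds plus 3 SD, cut at about 4.2% in these data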;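 note: 0% = DAX1-transfected cells with DMSO and 100% = empty-vector control cells with DMSO; inhibition shows as a rise in luminescence from relieved DAX1 repression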
hcDAF12 agonist: H. contortus DAF-12 nuclear receptor activators, primary screen, cell-based, luminescence, HEK293, lit1-tk-luc reporter | HEK293 hcDAF-12 lit1-tk-luc reporter; 0% DMSO, 100% Δ7-dafachronic acid | AID 652067, 2013 | hit rate 1.4% among 370,000 | activation, % at 6.8 µM;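 active = activation above the mean of all tested compounds plus 3 SD, cut at about 5.5% in these data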;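 note: 100% = response to 3 µM Δ7-dafachronic acid high control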
ssDAF12 agonist: S. stercoralis DAF-12 nuclear receptor activators, primary screen, cell-based, luminescence, HEK293, GRIP1 co-expression, lit1-tk-luc; activation, % at 6.8 µM; Nuclear hormone receptor DAF-12 (Strongyloides stercoralis); HEK293 ssDAF-12/GRIP1 lit1-tk-luc reporter; % of 3 µM dafachronic acid response; hit rate 1% among 370,000;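 active = activation above the mean over all tested compounds plus 3 SD, cut at about 0.9% in these data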;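 note: 0% = DMSO-only wells and 100% = 3 µM delta7-dafachronic acid wells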
DAX1 inh-2: DAX1 (NR0B1) inhibitors on StAR promoter, primary screen, cell-based, luminescence, SF-1 (NR5A1), full-length DAX-1; HEK293T StAR-luciferase reporter, SF-1/DAX-1 repression relief; inhibition, % at 6.8 µM; hit rate 1.1% among 370,000; AID 652010, 2013;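 active = inhibition above the mean over all tested compounds plus 3 SD, cut at about 3.6% in these data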;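 note: 0% = DAX-1 cells with DMSO and 100% = cells lacking DAX-1 with DMSO; higher inhibition means more luminescence from relief of DAX-1 repression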
hgDAF-12 ag: H. glycines DAF-12 receptor agonists, primary screen, cell-based, luminescence, HEK293, GAL4 fusion, UAS-luciferase | Nuclear hormone receptor DAF-12 (Heterodera glycines), GAL4 fusion | HEK293 GAL4-hgDAF12 UAS-luciferase reporter, agonist luminescence; normalized to butyrate control | activation, % at 6.8 µM | hit rate 1.8% among 370,000 | AID 687014, 2013;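 active = activation above a cutoff set at the mean of all screened compounds plus 3 SD, cut at about 10% in these data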;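 note: 0% = DMSO wells and 100% = sodium butyrate wells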
The depositor's hits bear a star; / = not tested or not shown.

SMILES	AHR act	DAX1 inh-1	hcDAF12 agonist	ssDAF12 agonist	DAX1 inh-2	hgDAF-12 ag
CCOc1cccc2cc(C(=O)N3CC(C)OC(C)C3)c(=O)oc12 (stereo unspecified)	-1	0	0	-2	0	3
Cc1ccnc(NC(=O)C2CC(=O)N(Cc3ccccc3)C2)c1 (stereo unspecified)	-1	1	3	0	4.3*	5
O=C(Nc1c(Cl)cc(Cl)cc1-c1nc2ccccc2s1)c1ccc(Br)o1	61*	-1	1	-1	-1	4
Fc1ccc(F)c(C2=NNC(=NCC3CCCO3)SC2)c1 (stereo unspecified)	13	2	5	0	1	12*
CC1CCc2c(sc(NC(=O)c3ccc(Cn4cc([N+](=O)[O-])cn4)o3)c2C#N)C1 (stereo unspecified)	31	0	0	-1	0	1
CN1/C(=C/c2cc[n+](C)c3ccccc23)C=Cc2ccccc21	/	-4	/	/	/	/
CCSc1nnc(NC(=O)C2CCCN(S(=O)(=O)c3cnc[nH]3)C2)s1 (stereo unspecified)	3	13*	-1	-1	1	-1
Cc1cc(C)cc(N(C(=O)c2csnn2)C(C(=O)NC2CCCC2)c2cccnc2)c1 (stereo unspecified)	-1	2	0	-1	0	-4
CN1C(=O)c2ccccc2N(C)C1c1ccc(F)cc1 (stereo unspecified)	/	0	-1	-1	0	-1
CC(=O)Nc1ccc2nc3ccccc3nc2c1	5	1	4	0	1	5
O=C(c1ccc2c(c1)OCCCO2)c1cccs1	4	2	5	0	3	10*
O=C(CSc1nc2ccccc2o1)NCc1n[nH]c(=O)c2ccccc12	13	2	6.2*	0	1	6
COC(=O)[C@]12C[C@H](CC(=O)N3CCC(c4ccccc4)CC3)C(=O)N(Cc3ccc4c(c3)OCO4)C1=C[C@H](COCc1ccccc1)O[C@@H]2C	/	/	1	-1	0	0
O=C(CSc1c(F)c(F)cc(F)c1F)Nc1ccc(C2SCCS2)cc1	3	0	1	-1	-1	3
O=c1c2[nH]c3ccc(F)cc3c2nc2n1CCCS2	71*	1	-1	-1	0	0
O=[N+]([O-])c1cc([N+](=O)[O-])c2cc3ccccc3nc2c1	3	-2	-1	-1	-1	-2
CCOC(=O)c1c(C)[nH]c(C)c1C(=O)CSc1ncccn1	78*	-1	/	/	/	/
COc1ccc(CC(=O)c2ccc(O)cc2O)cc1	0	5.8*	1	0	3	7
COc1cccc2cc(C(=O)c3ccccc3)oc12	-1	1	0	-1	0	3
O=C(Nc1sc2c(c1CN1CCOCC1)CCC2)c1ccc(F)cc1	17	-1	5.9*	-1	0	3
Cc1nc2c(OCc3ccc(F)cc3)cccn2c1N(C)C(=O)CCC1CCCC1	/	/	-2	-1	-2	-4
O=C(NCCCn1ccnc1)Nc1ccc(Cl)cc1	21	2	-1	-1	0	1
CCN(Cc1ccccc1)S(=O)(=O)c1ccc(C(=O)N(CCCN(C)C)c2nc3c(F)cccc3s2)cc1	0	1	5.7*	-1	1	1
COc1ccccc1NC(=O)c1ccc(Br)o1	33	1	2	-1	0	4
O=C(NC1CCCC1)C(C1CC1)n1c(C2CC2)nc2ccccc21 (stereo unspecified)	/	/	1	1.6*	2	5
SMILES	AHR act	DAX1 inh-1	hcDAF12 agonist	ssDAF12 agonist	DAX1 inh-2	hgDAF-12 ag
N#CCc1cnc2ccccc2n1	35	1	0	-1	0	0
Cc1nc(Nc2ccc3c(c2)OCCO3)c2oc3ccccc3c2n1	34	0	-1	-1	0	-3
COc1ccc(Br)cc1C(=O)Nc1ccc(Cc2ccncc2)cc1	59*	0	4	-1	-1	1
Cn1c(-c2ccc(N)cc2)nc2ccccc21	4	1	1	-1	1	8
CCOC(=O)c1ccc(-c2c(-c3ccccc3OC)sc3cc4c(cc23)OCO4)cc1F	48*	1	3	-1	-1	1
CCNC(=O)Nc1nc2ccccc2s1	13	1	0	0	2	13*
COC(=O)c1ccc(Cn2nnc3c(=O)[nH]c(C4CCCN(S(=O)(=O)c5ccc(C)cc5)C4)nc32)cc1 (stereo unspecified)	-1	0	5.6*	-1	0	-1
Cc1cc(C)cc(OCC(=O)Nc2nc(-c3cccnc3)cs2)c1	66*	0	3	0	2	2
O=C1CS/C(=N/N=C/c2ccco2)N1Cc1ccc(F)cc1	1	/	-1	-1	0	-2
Cc1c(C(=O)N2CCc3ccccc32)oc2c1C(=O)CC(C)(C)C2	/	3	4	1	4.0*	8
COc1cccc(C(=O)N2CCC[C@H]2C(=O)N2CCC[C@H]2C(=O)N(C)Cc2ccccc2)c1	/	/	1	-1	1	6
NC(=O)/C(=C/c1ccco1)C(N)=S	0	-2	1	-1	0	1
COc1ccc(C(=O)NCCS(=O)(=O)NC(C)c2ccccc2)cc1 (stereo unspecified)	0	1	-1	-1	2	-3
COc1cccc(/C=C2/Sc3ccc(C(=O)NC4CC4)cc3NC2=O)c1	/	/	1	-1	1	-1
O=C(NCc1ccc(F)cc1)c1ccncc1	4	4.4*	-1	-1	0	3
COc1ccc(NC(=O)c2oc3ccccc3c2NC(=O)c2ccco2)cc1	69*	-1	0	-2	0	0
COc1ccccc1Nc1nc(NCCCN(C)C)nc(N)c1[N+](=O)[O-]	62*	2	-1	-1	0	2
COc1cccc(C(=O)/C=C/Nc2cc(C)ccc2O)c1	6	1	-1	-1	0	-1
CCC(=O)Nc1sc(C(=O)Nc2ccccc2OC)c(C)c1C(=O)OC	25	0	2	0	0	2
O=C(C[C@H]1C[C@H](C(=O)N2CCOCC2)[C@@]2(CCC3CCCC3)c3[nH]c4cc(-c5ccco5)ccc4c3CCN2C1=O)NCCN1CCOCC1	/	0	-2	-1	3.7*	-6
